Out of some 360,000 compounds screened, about 7,300 (2%) were called active. What follows is part of a selection rich in actives, with near analogues and random picks from the rest. A number with no mark means an inactive call. Cut-off read from the data, not from the text of the source: active = inhibition above about 50%; inactive = the rest.
Experiment: inhibitors of TWEAK-Fn14 signaling, primary screen, luciferase reporter cells, uHTS (AID 1159606)
Conditions: TWEAK-stimulated Fn14 reporter cells, luciferase luminescence, 8 h; at 10 µM; stronger effect = higher value
O=S1(=O)CC(N2CCN(Cc3ccccc3F)CC2)CN1Cc1cn(Cc2cccc(C(F)(F)F)c2)nn1 (configuration not stated) gave an inhibition of 10.4%. COC(=O)c1ccc2nc(-c3ccccc3)c(Cc3ccc(OC)cc3C)n2c1 gave an inhibition of -3.6%. In the case of O=C(Cc1ccccc1)Nc1ccc(NC(=O)c2cccnc2)cc1, the inhibition is reported as 2.31%. In the case of O=C(Cc1ccc(S(=O)(=O)N2CCOCC2)s1)Nc1ccc(Br)c(C(F)(F)F)c1, the inhibition is reported as 17.8%. CC(=O)c1ccc(NC(=S)N(Cc2ccccc2)C(C)C2CC2)cc1 (configuration not stated) gave an inhibition of 11.1%. FC(F)(F)c1ccccc1Cc1c(-c2ccccc2)nc2c3ccccc3ccn12 showed an inhibition of 8.37%. Work on O=C(Nc1cccc(F)c1)[C@@H]1CCCN1 yielded an inhibition of -1.09%. With Cc1cc(C)c(C)c(S(=O)(=O)N[C@@H](C)C(=O)OC(C)C(=O)NC(N)=O)c1C (some centres not stated) the inhibition was 53.7% (active). With CCN(CC)C(=O)c1sc2nc(-c3ccccc3)ccc2c1N the inhibition was 69.9% (active). Work on CN1OC[C@@H]2CN(S(=O)(=O)c3cccc4ccccc34)[C@H](c3ccc(N4CCCCC4)cc3)C[C@@H]21 yielded an inhibition of -7.73%. Compound CCOc1ccc(CN2CCN(CCCc3ccccc3)C(CCO)C2)cc1 (configuration not stated) has an inhibition of 1.65%. CCCc1[nH]nc2c1C(c1ccc(Br)s1)C(C#N)=C(N)O2 (configuration not stated) gave an inhibition of 30.2%. CC(=O)Nc1ccc(NC(=O)COC(=O)c2ccccc2C(=O)c2ccccc2)cc1 showed an inhibition of 16.1%. With CCCCc1c(-c2ccc(Br)cc2)ncn1CCc1ccccc1OC the inhibition was 38.9%. Compound CCN(CC)P(=O)(/C(Cl)=C\Nc1c(C)n(C)n(-c2ccccc2)c1=O)N(CC)CC has an inhibition of -1.25%. Cc1ccnc(SCCn2c(N(C)Cc3ccccc3)nc3c2c(=O)n(C)c(=O)n3C)n1 showed an inhibition of -11.8%. For COc1ccc(-n2nnnc2-c2nc3ccccc3s2)cc1, the inhibition was 74% (active). Cn1ncc([N+](=O)[O-])c1C(=O)Nc1cc(Cl)ccc1Cl gave an inhibition of -23.8%. For Cc1cc(C(=O)COc2ccccc2[N+](=O)[O-])c(C)n1-c1cccc(S(=O)(=O)N2CCOCC2)c1, the inhibition was 82.7% (active). For CC(=O)N(Cc1cc(=O)[nH]c2ccccc12)c1ccc(C)cc1C, the inhibition was 4.2%. Work on CC(=O)Oc1ccc(Cn2c(C)c(C(=O)NCc3ccc(C#N)cc3)sc2=O)cc1 yielded an inhibition of -2.94%. In the case of CC1(C)C2CCC1(C)C(OC(=O)c1ccc(O)cc1)C2 (configuration not stated), the inhibition is reported as 16.2%. In the case of CC(Sc1ncnc2c1cnn2-c1ccccc1)C(=O)Nc1ccc(N2CCOCC2)cc1 (configuration not stated), the inhibition is reported as -20.4%. Compound Cc1ccc(S(=O)(=O)N2CCC(=O)N([C@H](COCc3ccccc3)C(C)C)CC2)cc1 has an inhibition of -20.6%. In the case of COc1ccc(NC(=O)ON=C2c3ccccc3-c3ccccc32)cc1, the inhibition is reported as 57.8% (active). Work on CN(Cc1cn(Cc2ccc(C(F)(F)F)cc2)nn1)C1CN(Cc2cn(Cc3ccc(C(F)(F)F)cc3)nn2)S(=O)(=O)C1 (configuration not stated) yielded an inhibition of 33.8%. CCCCN(C(=O)C1=NN(c2cc(C)ccc2C)C(=O)CC1)c1c(N)n(CCC)c(=O)[nH]c1=O gave an inhibition of 4.67%. Compound C[C@H](CO)N1C[C@H](C)[C@@H](CN(C)Cc2ccc3c(c2)OCO3)OCc2cnnn2CCCC1=O has an inhibition of -16.3%. In the case of c1ccc2c(C[n+]3csc4ccccc43)cccc2c1, the inhibition is reported as -11.1%. In the case of Cc1cc(Br)ccc1NC(=O)c1cnc(N2CCN(c3ccccn3)CC2)c2ccccc12, the inhibition is reported as 80.5% (active). In the case of Cc1cc(C)cc(NC(=S)NCCc2c[nH]c3ccccc23)c1, the inhibition is reported as 7.03%. In the case of COc1ccc(N(CCC(=O)NCCc2ccccc2)S(=O)(=O)c2ccc(C)cc2C)cc1, the inhibition is reported as -9.44%. Work on COc1cccc(NC(=O)c2ccc3c(SCC(=O)O)c4c(nc3c2)CCCC4)c1 yielded an inhibition of -6.4%. In the case of O=C(CSc1nc2ccccc2c(=O)n1-c1ccccc1F)N1CCOCC1, the inhibition is reported as 0.72%. Compound Cc1nnc(OCC(=O)NCCC2=CCCCC2)c2ccccc12 has an inhibition of 8.22%. Compound COc1cc(/C=N/Nc2ccc(C)cc2)cc(Br)c1O has an inhibition of 4.13%. For CCOc1ccc2nc(NC(=O)c3cc([N+](=O)[O-])ccc3N3CCOCC3)sc2c1, the inhibition was 58.5% (active). CC(C)COC(=O)n1c(=O)oc2ccc(S(=O)(=O)N3CCCCC3)cc21 showed an inhibition of 19.6%. CN(C)N=Nc1ccc2nc[nH]c2c1 showed an inhibition of -9.3%. In the case of CC1CN/C(=C\C(=O)c2ccc(Br)cc2)C(=O)N1 (configuration not stated), the inhibition is reported as 62.2% (active). For CCCCc1ccc(S(N)(=O)=O)cc1, the inhibition was -10.5%. With C=CCC[C@@H](CCCCC)OC(=O)/C=C/[C@@H](O)[C@H](O)C[C@H](O)CC=C the inhibition was 2.81%.

— PubChem BioAssay AID1159606 (Sanford-Burnham Center for Chemical Genomics, 2016)
